Records with an inconclusive call do not appear. Calls of active or inactive are those of the source. The call rests on the fitted dose curve; in most records, active means well fitted inhibition curve with a large enough effect; inconclusive means small, poorly fitted or top-dose-only effect; inactive means flat fitted curve, though single readings scatter.
The compounds below were run against RecQ-like DNA helicase BLM (Homo sapiens) (UniProt P54132) (assay: qHTS for Inhibitors of Bloom's syndrome helicase (BLM): Helicase ATPase Orthogonal Confirmatory Assay for SAR). Details: purified BLM helicase ATPase activity assay; series mostly up to 57.1 µM; activity change, negative = inhibition: at the top concentration.
RecQ-like DNA helicase BLM (Homo sapiens), sequence (P54132 whole entry, looked up): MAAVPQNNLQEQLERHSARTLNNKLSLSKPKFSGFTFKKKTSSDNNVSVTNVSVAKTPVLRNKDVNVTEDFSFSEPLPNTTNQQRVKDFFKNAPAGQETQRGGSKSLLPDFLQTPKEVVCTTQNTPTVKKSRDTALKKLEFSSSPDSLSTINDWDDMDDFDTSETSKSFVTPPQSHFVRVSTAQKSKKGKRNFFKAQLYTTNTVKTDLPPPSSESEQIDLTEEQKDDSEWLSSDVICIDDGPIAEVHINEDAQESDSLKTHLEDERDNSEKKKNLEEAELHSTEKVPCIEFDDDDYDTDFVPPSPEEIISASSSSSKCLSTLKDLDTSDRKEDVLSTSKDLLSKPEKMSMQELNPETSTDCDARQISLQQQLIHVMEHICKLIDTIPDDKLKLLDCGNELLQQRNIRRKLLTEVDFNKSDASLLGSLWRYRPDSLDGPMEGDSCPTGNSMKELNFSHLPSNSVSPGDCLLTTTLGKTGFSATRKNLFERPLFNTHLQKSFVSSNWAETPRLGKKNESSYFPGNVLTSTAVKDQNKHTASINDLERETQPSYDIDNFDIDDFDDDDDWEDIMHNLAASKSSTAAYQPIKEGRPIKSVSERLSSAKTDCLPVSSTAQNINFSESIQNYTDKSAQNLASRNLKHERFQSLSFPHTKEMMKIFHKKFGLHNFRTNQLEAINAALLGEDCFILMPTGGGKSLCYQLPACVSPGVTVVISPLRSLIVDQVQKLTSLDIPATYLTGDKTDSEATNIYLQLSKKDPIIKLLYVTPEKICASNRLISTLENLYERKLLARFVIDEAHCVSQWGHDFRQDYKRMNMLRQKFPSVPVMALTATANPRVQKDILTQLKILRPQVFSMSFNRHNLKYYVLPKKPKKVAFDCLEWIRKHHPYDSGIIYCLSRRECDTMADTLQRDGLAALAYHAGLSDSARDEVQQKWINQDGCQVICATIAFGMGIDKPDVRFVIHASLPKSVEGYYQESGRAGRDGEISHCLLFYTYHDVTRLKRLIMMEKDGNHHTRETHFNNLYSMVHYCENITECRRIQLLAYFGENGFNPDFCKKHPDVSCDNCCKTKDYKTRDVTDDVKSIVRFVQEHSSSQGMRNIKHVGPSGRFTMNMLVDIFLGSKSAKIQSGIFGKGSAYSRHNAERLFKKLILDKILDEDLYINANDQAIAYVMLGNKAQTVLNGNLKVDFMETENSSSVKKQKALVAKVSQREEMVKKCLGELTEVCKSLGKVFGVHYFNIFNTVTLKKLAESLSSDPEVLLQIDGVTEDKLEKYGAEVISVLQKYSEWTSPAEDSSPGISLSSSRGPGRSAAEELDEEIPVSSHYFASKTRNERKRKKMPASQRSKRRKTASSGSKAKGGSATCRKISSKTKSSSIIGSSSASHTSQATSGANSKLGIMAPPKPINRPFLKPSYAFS
Method in brief: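 Purified BLM (2 nM) in Tris-HCl pH 8.0 with MgCl2, DTT, Tween-20, preincubated 15 min with compound. Reaction with 200 nM ssDNA and 100 uM ATP ran 15 min; ADP-Glo luminescence, four-parameter Hill fit.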

Potency, active:
O=C(Cc1ccc2ccccc2c1)Nc1nnc(-c2ccncc2)s1 16.2 µM
O=C(Nc1ccc(Cl)c(Cl)c1)Nc1nnc(-c2ccncc2)s1 6.46 µM

Activity change, negative = inhibition, inactive:
O=C(Nc1ccc(Cl)c(Cl)c1)Nc1nnc(Br)s1 -6.98%
O=C(Nc1ccc(Cl)c(Cl)c1)Nc1nnc(-c2ccc(F)cc2)s1 -2.99%
O=C(Nc1ccc(N2CCOCC2)c(F)c1)Nc1nnc(-c2ccncc2)s1 6.47%
O=C(Nc1nnc(-c2ccncc2)s1)NC12CC3CC(CC(C3)C1)C2 15.3%
CC(C)(C)c1cccc(NC(=O)Nc2nnc(-c3ccncc3)s2)c1 -0.236%
O=C(Nc1ccc(F)c(C(F)(F)F)c1)Nc1nnc(C2CCCCC2)s1 -2.56%
O=C(Nc1ccc(F)c(C(F)(F)F)c1)Nc1ccc(-c2ccncc2)s1 -4.77%
O=C(Nc1ccc2sccc2c1)Nc1nnc(-c2cccnc2)s1 -29%
O=C(Nc1ccc2ccccc2c1)Nc1nnc(Br)s1 6.02%
O=C(Nc1ccc2ccccc2c1)Nc1nnc(C2CCCCC2)s1 -8.14%
O=C(Nc1cccc(C(=O)O)c1)Nc1nnc(-c2ccncc2)s1 -3.61%
CCCCCCNC(=O)Nc1nnc(-c2ccncc2)s1 11.1%

Reference: PubChem BioAssay AID720549 (National Center for Advancing Translational Sciences (NCATS), 2013)
